From ChEMBL document CHEMBL4513145, “CO-ADD screening of Biotechnology Research Centre (C.R.B.t) (Algeria) compounds”
“And” between values parts separate entries of the source, which are not always exact repeats. Identical values can stand only once. Results with a measured potency or affinity are listed apart.

Key:
[1] = tested on: Klebsiella pneumoniae; details: Concentration 32 ug.mL-1, ASSAY_TEST Inhibition of Bacterial Growth, detection method Absorption (OD600), MEDIA CAMHB, plate type 384well, NBS, CORNING #3640, time 18 hr
[2] = tested on: Candida albicans; details: 32 ug/mL
[3] = tested on: Cryptococcus neoformans; details: Concentration 32 ug.mL-1, ASSAY_TEST Inhibition of Fungal Growth, detection method Resazurin, Absorption (OD600-OD570), plate type 384well, NBS, CORNING #3640

Row | SMILES | Inhibition ([1]; 32 ug/mL) | Inhibition [2] | Inhibition ([3]; 32 ug/mL) | Inhibition [1] | Inhibition [3]
1 | Cc1ccc(S(=O)(=O)N2CC(C)C(=O)N2S(=O)(=O)c2ccc(C)cc2)cc1 (configuration not stated) | 2.85% and 1.74% | 7.75% and 4.44% | -9.56% and 1.92% | – | –
2 | O=C(OCc1ccccc1)N1CC(Cc2ccccc2)C(O)O1 (configuration not stated) | – | 12.9% | – | 0% | 9.21%
3 | Cc1ccc(S(=O)(=O)N2CC(Cc3ccccc3)C(=O)N2S(=O)(=O)c2ccc(C)cc2)cc1 (configuration not stated) | -3.35% and -1.6% | – | -1.01% and -2.47% | – | –
4 | CC(C)(C)OC(=O)N1C(O)C2CCCC2N1S(=O)(=O)c1ccc([N+](=O)[O-])cc1 (configuration not stated) | – | 1.02% | – | -0.3% | -8.39%
5 | CC(C)(C)OC(=O)N1C(=O)C(Cc2ccccc2)CN1S(=O)(=O)c1ccc([N+](=O)[O-])cc1 (configuration not stated) | 6.28% and 7.63% and -5.45% | – | -5.52% and -6.93% and -6.97% | – | –
6 | O=C(OCc1ccccc1)N1OC(O)C2CCCCC21 (configuration not stated) | – | 6.56% | – | 8.05% | -9.13%
7 | CC1CN(S(=O)(=O)c2ccc([N+](=O)[O-])cc2)N(C(=O)OC(C)(C)C)C1O (configuration not stated) | – | 0.59% | – | -4.4% | -8.44%
8 | CCCCCCCC1CN(S(=O)(=O)c2ccc(C)cc2)N(S(=O)(=O)c2ccc(C)cc2)C1O (configuration not stated) | – | 8.32% | – | 2.03% | -3.29%
9 | O=C1ON(C(=O)OCc2ccccc2)CC1Cc1ccccc1 (configuration not stated) | 2.56% and 10.07% | 4.94% and 2.48% | 7.64% and 2.52% | – | –
10 | CC1CN(C(=O)OCc2ccccc2)OC1O (configuration not stated) | – | 2.95% | – | 4.15% | -0.06%
11 | CC1C(O)N(C(=O)OC(C)(C)C)N(S(=O)(=O)c2ccc([N+](=O)[O-])cc2)C1C (configuration not stated) | – | 3.18% | – | 8.57% | -8.51%
12 | CC1CN(C(=O)OCc2ccccc2)OC1=O (configuration not stated) | 1.37% and 8.3% and 6.85% | – | – | – | –
13 | CCCCCCCC1CN(S(=O)(=O)c2ccc(C)cc2)N(C(=O)OC(C)(C)C)C1=O (configuration not stated) | – | 1.48% | – | 0.4% | -13.28%
14 | CCCCCCCC1CN(S(=O)(=O)c2ccc(C)cc2)N(C(=O)OC(C)(C)C)C1O (configuration not stated) | – | 2.88% | – | -2.15% | -7.05%
15 | CC1CN(S(=O)(=O)c2ccc([N+](=O)[O-])cc2)N(C(=O)OC(C)(C)C)C1=O (configuration not stated) | 7.28% and 7.49% and 8.98% | – | -7.3% and -1.18% and -10.38% | – | –
16 | CC(C)(C)OC(=O)N1C(O)C(Cc2ccccc2)CN1S(=O)(=O)c1ccc([N+](=O)[O-])cc1 (configuration not stated) | 9.89% and 6.63% and 13.09% | – | -4.16% and -1.5% and -1.29% | – | –
